For test [1], the target named is Mast/stem cell growth factor receptor Kit (Homo sapiens) (UniProt P10721). Particulars: at 1 µM.
The test system of test [2] is Mast/stem cell growth factor receptor Kit (Homo sapiens), P10721 [D816V]. To be noted: at 0.1 µM.
The test system is the same in test [3]. Particulars: at 1 µM.
The subject of test [4] is Mast/stem cell growth factor receptor Kit (Homo sapiens), P10721 [T670I]. Particulars: at 0.1 µM.
Test [5] has the same test system. To be noted: at 1 µM.
For test [6], the system named is Mast/stem cell growth factor receptor Kit (Homo sapiens), P10721 [V560G]. Particulars: at 0.1 µM.
Sequence of Mast/stem cell growth factor receptor Kit (Homo sapiens), P10721 [V560G] (P10721 whole entry V560G): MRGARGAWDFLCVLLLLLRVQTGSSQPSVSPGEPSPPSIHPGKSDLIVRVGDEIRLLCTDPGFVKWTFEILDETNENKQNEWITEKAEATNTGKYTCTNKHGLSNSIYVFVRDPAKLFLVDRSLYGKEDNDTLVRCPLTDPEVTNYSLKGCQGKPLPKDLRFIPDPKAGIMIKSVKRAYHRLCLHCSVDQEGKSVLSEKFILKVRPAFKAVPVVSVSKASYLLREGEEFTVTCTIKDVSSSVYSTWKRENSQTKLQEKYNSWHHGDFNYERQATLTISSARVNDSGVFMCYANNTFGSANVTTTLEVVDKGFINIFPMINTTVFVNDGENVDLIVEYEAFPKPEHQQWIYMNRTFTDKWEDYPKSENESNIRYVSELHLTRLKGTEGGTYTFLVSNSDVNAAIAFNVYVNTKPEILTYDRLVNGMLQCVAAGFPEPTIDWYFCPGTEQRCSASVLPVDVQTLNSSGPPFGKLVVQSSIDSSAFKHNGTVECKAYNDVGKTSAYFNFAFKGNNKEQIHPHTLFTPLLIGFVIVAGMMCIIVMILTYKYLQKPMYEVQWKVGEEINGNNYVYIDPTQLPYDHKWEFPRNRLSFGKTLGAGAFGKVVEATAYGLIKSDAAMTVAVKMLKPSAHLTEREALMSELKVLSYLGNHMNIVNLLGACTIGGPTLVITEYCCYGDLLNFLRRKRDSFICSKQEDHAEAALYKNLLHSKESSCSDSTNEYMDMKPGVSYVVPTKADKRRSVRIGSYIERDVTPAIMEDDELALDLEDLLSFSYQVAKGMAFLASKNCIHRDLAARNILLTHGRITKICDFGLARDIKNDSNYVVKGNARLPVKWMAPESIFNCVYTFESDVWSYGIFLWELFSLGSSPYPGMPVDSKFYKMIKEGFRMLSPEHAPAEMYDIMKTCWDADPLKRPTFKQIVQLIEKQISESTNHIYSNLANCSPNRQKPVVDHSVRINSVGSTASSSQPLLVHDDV
Test [7] has the same test system. To be noted: at 1 µM.
Test [8] deals with Tyrosine-protein kinase Lck (Homo sapiens) (UniProt P06239). To be noted: at 0.1 µM.
Sequence of Tyrosine-protein kinase Lck (Homo sapiens) (P06239 2-509 limits assumed): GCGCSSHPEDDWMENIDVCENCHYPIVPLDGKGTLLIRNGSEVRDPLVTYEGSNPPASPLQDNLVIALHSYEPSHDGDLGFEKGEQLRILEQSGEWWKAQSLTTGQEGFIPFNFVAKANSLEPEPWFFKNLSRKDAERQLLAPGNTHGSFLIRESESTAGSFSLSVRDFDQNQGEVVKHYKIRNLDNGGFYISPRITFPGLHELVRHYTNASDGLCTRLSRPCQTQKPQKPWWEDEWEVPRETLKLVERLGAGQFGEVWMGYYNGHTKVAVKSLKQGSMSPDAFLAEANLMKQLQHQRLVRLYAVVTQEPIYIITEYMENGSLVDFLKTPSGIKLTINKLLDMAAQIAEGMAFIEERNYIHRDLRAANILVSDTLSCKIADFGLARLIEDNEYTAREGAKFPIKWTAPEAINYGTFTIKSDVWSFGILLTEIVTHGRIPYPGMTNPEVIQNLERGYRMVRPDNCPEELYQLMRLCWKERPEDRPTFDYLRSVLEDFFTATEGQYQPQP
The target is the same in test [9]. To be noted: at 1 µM.
For test [10], the target named is Leukocyte tyrosine kinase receptor (Homo sapiens) (UniProt P29376). Particulars: at 0.1 µM.
Sequence of Leukocyte tyrosine kinase receptor (Homo sapiens) (P29376 whole entry): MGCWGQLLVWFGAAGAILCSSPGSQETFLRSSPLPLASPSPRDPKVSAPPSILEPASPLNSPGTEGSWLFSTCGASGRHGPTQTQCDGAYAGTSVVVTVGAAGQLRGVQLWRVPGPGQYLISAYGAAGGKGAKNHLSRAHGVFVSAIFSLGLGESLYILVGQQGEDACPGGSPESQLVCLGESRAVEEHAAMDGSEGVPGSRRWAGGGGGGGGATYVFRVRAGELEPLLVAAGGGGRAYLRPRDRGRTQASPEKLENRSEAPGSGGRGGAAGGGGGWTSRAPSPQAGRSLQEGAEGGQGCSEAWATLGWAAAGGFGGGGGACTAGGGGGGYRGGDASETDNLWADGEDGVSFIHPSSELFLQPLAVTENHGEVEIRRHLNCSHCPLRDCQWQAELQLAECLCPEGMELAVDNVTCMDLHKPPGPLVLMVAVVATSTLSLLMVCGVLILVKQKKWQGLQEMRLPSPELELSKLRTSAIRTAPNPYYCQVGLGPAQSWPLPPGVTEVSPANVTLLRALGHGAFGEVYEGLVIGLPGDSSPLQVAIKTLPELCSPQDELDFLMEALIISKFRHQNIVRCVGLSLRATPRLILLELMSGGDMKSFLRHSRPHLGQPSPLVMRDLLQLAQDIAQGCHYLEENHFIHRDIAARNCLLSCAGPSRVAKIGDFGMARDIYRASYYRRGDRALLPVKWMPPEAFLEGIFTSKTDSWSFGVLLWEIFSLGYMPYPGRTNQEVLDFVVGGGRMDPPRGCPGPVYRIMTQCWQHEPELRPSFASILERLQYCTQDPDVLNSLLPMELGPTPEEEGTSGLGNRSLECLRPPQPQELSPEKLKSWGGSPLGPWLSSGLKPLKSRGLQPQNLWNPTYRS
Test [11] shares this target. Particulars: at 1 µM.
In test [12] the target is Tyrosine-protein kinase Lyn (Homo sapiens) (UniProt P07948). Particulars: at 0.1 µM.
Sequence of Tyrosine-protein kinase Lyn (Homo sapiens) (P07948 2-512 limits assumed): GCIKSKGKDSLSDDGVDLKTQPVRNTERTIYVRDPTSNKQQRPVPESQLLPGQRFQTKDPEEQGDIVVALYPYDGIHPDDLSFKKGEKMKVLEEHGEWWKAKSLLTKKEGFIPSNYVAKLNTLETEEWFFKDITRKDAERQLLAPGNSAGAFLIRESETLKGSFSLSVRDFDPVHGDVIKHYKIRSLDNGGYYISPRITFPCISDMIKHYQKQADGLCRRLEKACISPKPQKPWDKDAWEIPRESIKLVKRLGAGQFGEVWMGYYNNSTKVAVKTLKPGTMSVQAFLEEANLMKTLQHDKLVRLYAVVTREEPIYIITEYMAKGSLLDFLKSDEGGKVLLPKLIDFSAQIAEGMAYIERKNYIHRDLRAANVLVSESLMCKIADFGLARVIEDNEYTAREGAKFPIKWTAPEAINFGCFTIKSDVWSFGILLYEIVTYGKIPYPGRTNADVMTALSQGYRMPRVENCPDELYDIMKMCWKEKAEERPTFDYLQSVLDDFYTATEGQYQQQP
Test [13] shares this target. To be noted: at 1 µM.
The target is the same in test [14]. To be noted: at 0.1 µM. This is another data set of the same source.
Test [15] shares this target. To be noted: at 1 µM. This is another data set of the same source.
Test [16] has as its target T1, Tyrosine-protein kinase Mer (Homo sapiens) (UniProt Q12866).
T1 sequence (whole entry): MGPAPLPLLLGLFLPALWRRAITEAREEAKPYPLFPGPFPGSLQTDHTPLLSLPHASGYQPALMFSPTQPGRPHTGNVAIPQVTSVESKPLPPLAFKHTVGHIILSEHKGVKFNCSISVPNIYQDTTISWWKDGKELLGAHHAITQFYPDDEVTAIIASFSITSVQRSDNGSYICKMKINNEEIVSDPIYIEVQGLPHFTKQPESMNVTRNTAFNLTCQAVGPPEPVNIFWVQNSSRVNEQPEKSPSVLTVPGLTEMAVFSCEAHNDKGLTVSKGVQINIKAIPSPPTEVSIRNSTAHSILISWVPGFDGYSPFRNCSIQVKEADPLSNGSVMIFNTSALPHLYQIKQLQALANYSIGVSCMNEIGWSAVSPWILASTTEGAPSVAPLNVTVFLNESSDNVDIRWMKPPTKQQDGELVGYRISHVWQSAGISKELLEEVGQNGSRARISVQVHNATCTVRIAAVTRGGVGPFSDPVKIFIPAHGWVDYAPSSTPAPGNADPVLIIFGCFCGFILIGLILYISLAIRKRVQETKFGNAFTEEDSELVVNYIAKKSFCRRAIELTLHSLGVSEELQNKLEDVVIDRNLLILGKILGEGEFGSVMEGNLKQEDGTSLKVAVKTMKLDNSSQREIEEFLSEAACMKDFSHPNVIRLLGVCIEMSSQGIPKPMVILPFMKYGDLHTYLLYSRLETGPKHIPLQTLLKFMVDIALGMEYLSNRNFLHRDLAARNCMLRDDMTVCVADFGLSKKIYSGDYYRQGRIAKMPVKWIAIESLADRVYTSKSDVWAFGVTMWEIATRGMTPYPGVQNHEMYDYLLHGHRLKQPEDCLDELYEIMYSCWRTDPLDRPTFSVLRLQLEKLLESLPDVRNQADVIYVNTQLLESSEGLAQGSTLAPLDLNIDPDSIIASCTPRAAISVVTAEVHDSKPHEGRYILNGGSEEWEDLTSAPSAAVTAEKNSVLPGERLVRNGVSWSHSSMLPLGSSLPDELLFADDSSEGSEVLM
To be noted: at 0.1 µM.

In test [17] the target is T1, Tyrosine-protein kinase Mer (Homo sapiens). Particulars: at 1 µM.
Test [18] has as its target Hepatocyte growth factor receptor (Homo sapiens) (UniProt P08581). Particulars: at 0.1 µM.
For test [19] the target is unchanged. Particulars: at 1 µM.
Test [20] addresses T2, Muscle, skeletal receptor tyrosine-protein kinase (Homo sapiens) (UniProt O15146).
T2 sequence (whole entry): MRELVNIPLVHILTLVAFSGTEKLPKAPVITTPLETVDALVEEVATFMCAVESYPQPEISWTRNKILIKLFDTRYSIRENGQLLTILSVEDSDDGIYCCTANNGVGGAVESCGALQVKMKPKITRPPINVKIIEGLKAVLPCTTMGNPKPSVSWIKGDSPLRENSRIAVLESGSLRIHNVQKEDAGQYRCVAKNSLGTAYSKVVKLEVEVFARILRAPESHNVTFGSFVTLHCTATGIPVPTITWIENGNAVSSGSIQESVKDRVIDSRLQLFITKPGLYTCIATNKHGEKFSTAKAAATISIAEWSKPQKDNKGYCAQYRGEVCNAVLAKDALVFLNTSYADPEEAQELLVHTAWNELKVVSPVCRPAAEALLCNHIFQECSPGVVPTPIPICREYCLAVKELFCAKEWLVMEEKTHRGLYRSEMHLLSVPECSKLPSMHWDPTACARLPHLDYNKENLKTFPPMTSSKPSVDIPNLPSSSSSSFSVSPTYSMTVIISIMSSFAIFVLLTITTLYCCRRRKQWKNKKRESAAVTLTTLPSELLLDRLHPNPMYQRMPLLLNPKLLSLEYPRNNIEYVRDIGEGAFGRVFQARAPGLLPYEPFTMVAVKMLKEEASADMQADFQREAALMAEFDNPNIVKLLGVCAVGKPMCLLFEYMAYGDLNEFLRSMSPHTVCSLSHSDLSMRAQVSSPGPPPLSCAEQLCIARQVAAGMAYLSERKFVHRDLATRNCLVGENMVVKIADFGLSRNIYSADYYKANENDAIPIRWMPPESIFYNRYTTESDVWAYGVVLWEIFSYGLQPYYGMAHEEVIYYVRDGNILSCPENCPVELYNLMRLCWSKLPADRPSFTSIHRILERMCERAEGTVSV
To be noted: at 0.1 µM.

The values that follow come from ChEMBL document CHEMBL1961873, “Compounds: GSK PKIS; Assays: Nanosyn kinase panel” (2012).

Sequence of Mast/stem cell growth factor receptor Kit (Homo sapiens) (P10721 whole entry): as the sequence (P10721 whole entry V560G) above, with G560V counted along it
Sequence of Mast/stem cell growth factor receptor Kit (Homo sapiens), P10721 [D816V] (P10721 whole entry D816V): as the sequence (P10721 whole entry V560G) above, with G560V, D816V counted along it
Sequence of Hepatocyte growth factor receptor (Homo sapiens) (P08581 whole entry): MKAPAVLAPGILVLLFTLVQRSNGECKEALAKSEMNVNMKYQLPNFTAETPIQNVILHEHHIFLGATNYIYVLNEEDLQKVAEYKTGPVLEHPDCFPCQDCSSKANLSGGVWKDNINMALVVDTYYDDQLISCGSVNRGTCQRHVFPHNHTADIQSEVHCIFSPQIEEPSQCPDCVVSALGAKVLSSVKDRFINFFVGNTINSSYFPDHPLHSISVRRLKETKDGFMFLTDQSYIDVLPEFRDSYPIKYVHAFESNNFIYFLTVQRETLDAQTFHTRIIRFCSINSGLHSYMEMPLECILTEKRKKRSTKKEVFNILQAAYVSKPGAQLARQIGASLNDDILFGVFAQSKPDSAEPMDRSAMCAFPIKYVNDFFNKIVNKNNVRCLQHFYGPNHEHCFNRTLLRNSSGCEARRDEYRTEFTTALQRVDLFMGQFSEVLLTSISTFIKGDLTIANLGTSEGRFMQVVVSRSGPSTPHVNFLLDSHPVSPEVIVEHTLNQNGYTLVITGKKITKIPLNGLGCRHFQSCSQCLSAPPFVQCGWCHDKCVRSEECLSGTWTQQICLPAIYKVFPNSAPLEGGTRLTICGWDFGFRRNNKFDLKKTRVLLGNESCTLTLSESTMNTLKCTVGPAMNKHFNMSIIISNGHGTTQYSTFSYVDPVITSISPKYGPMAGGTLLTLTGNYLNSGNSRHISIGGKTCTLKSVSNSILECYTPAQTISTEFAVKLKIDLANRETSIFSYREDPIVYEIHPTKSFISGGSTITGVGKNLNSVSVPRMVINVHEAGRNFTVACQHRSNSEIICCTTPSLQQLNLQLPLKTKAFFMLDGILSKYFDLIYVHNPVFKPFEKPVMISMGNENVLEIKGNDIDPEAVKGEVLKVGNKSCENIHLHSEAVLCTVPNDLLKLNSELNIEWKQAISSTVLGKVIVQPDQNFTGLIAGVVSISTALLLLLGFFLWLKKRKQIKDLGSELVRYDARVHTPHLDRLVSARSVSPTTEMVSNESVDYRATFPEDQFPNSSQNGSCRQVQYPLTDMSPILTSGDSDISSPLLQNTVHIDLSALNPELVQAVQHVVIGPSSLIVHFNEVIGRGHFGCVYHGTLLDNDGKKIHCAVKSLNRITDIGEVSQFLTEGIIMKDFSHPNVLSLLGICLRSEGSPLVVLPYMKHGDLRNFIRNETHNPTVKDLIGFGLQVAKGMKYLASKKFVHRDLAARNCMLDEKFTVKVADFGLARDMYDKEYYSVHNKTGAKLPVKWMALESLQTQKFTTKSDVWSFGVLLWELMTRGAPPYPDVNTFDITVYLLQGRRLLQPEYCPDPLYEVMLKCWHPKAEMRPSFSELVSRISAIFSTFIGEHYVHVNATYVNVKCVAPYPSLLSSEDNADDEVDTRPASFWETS
Sequence of Mast/stem cell growth factor receptor Kit (Homo sapiens), P10721 [T670I] (P10721 whole entry T670I): as the sequence (P10721 whole entry V560G) above, with G560V, T670I counted along it

In the case of `COc1cc2ncn(-c3cc(OCCc4ccccc4)c(C(N)=O)s3)c2cc1OC`, the inhibition in test [1] is 5.42%; in test [2] it was 5.33%; in test [3], -0.63%; in test [4], 0.21%; in test [5], -1.17%; in test [6], -2.95%. The inhibition is -0.35% in test [7]; 2.24% in [8]; 5.88% in test [9]; 1.89% in [10]; 1.98% in test [11]; 1.83% in [12]. The inhibition turned out to be 9.45% in test [13]; 0.79% in test [14]; 7.19% in test [15]; 2.54% in test [16]; 6.75% in test [17]; 1.96% in test [18]. Further, the inhibition in [19] stood at 5.5%; in [20], 2.9%.
`CCN(CC)Cc1ccc(Nc2nccc(-c3cnn4ncccc34)n2)cc1`: the inhibition in test [1] was determined as 93.1%; in test [2] it was 1.8%; in [3] it was 4.13%; in test [4] it was 19.4%; in test [5], 80.9%; in [6], 8.63%. For the same compound, the inhibition turned out to be 61.5% in test [7]; 1.35% in test [8]; 15.3% in [9]; 4.48% in [10]; 9.98% in test [11]; 3.53% in test [12]. Moreover, the inhibition in [13] was 11.8%; in test [14], 2.02%; in test [15] it was 9.31%; in test [16] it was 2.93%; in test [17], 9.85%; in [18], 7.6%. Moreover, the inhibition stood at 10.4% in test [19] and 6.42% in test [20].
Regarding `c1ccc(Oc2ccc(Nc3ncc(-c4ccccc4)o3)cc2)cc1`, the inhibition is 19.9% in [1]; -0.64% in test [2]; -0.49% in test [3]; 2.73% in test [4]; 5.55% in [5]; -0.1% in test [6]. Moreover, the inhibition in test [7] is 5.53%; in test [8] it was 2.67%; in [9], 2.2%; in test [10] it was 1.67%; in [11], 1.13%; in test [12] it was 3.36%. The inhibition in test [13] stood at 2.98%; in test [14] it was 1.38%; in test [15] it was 2.09%; in [16] it was 0.19%; in [17] it was 0.42%; in test [18], 1.79%. In addition, the inhibition was 7.6% in test [19] and 1.27% in test [20].
For `NS(=O)(=O)c1ccc(N/N=C2\C(=O)Nc3ccc(-c4cnco4)cc32)cc1`, the inhibition in [1] came out at 42.2%; in test [2], 0.65%; in test [3] it was 5.47%; in test [4], 1.64%; in test [5], 10.7%; in [6], 0.82%. Moreover, the inhibition is 3.19% in test [7]; -1.05% in test [8]; 4.4% in test [9]; 1.24% in [10]; 3.37% in test [11]; 3.33% in test [12]. Besides, the inhibition was 11.1% in test [13]; 1.68% in [14]; 8.81% in test [15]; 1.31% in test [16]; 8.19% in [17]; 6.22% in [18]. The inhibition is 2.64% in [19] and 4.18% in test [20].
In the case of `O=C1Nc2ccccc2/C1=C/Nc1ccc(-n2cncn2)cc1`, the inhibition in test [1] was 75.9%; in [2], 4.37%; in test [3] it was 8.01%; in test [4] it was 8.82%; in [5] it was 47.4%; in test [6], -2.32%. Further, the inhibition in [7] turned out to be 10.2%; in test [8] it was 3.98%; in test [9] it was 9.02%; in [10], 3.3%; in [11] it was 7.47%; in test [12] it was 6.77%. Also, the inhibition worked out at 21.6% in [13]; 4.42% in test [14]; 17.3% in test [15]; 1.28% in [16]; 5.61% in [17]; 5.14% in test [18]. Further, the figures for the inhibition in [19] and in test [20] were 13.6% and 3.92%, respectively.

For orientation: inhibition means the change of the read-out against control, counted positive when it falls.
